According to PubChem BioAssay (NCI):
Compounds without any hit were thinned out: in the full panel of roughly 83,000, 20% have a hit.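 In brief: 96-well plates, 48 h treatment, single concentration, percent growth endpoint.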 Unmarked numbers belong to inactive results. Activity calls are given as the source filed them. The calls were made as follows: active = growth percent below 10; inactive = the rest.

Columns and labels:
Experiment in all cases: NCI-60 one-dose screen, 48 h (100 = growth as untreated, 0 = no growth, -100 = all killed)
SR leukemia = settings: 10 µM unless noted
RPMI-8226 leukemia = settings: 10 µM unless noted
OVCAR-8 ovarian = settings: 10 µM unless noted
OVCAR-5 ovarian = settings: 10 µM unless noted
OVCAR-4 ovarian = settings: 10 µM unless noted
SK-OV-3 ovarian = settings: 10 µM unless noted
IGROV1 ovarian = settings: 10 µM unless noted
OVCAR-3 ovarian = settings: 10 µM unless noted
NCI/ADR-RES ovarian = settings: 10 µM unless noted
T-47D breast = settings: 10 µM unless noted
BT-549 breast = settings: 10 µM unless noted
MDA-MB-435 melanoma = settings: 10 µM unless noted
SW-620 colon = settings: 10 µM unless noted
MCF7 breast = settings: 10 µM unless noted
HCT-116 colon = settings: 10 µM unless noted
HCC-2998 colon = settings: 10 µM
KM12 colon = settings: 10 µM unless noted

Compound	growth (SR leukemia)	growth (RPMI-8226 leukemia)	growth (OVCAR-8 ovarian)	growth (OVCAR-5 ovarian)	growth (OVCAR-4 ovarian)	growth (SK-OV-3 ovarian)	growth (IGROV1 ovarian)	growth (OVCAR-3 ovarian)	growth (NCI/ADR-RES ovarian)	growth (T-47D breast)	growth (BT-549 breast)	growth (MDA-MB-435 melanoma)	growth (SW-620 colon)	growth (MCF7 breast)	growth (HCT-116 colon)	growth (HCC-2998 colon)	growth (KM12 colon)
NC1(C(=O)N[C@@H](CCO)c2ccc(Cl)cc2)CCN(c2ncnc3[nH]ccc23)CC1	23.7%	80%	76.4%	51.6%	64.9%	-6.71% (active)	3.26% (active)	61.3%	90.7%	11.7%	-9.59% (active)	26.3%	62.7%	27.4%	45.7%	46.8%	5.76% (active)
CC1(O)CC(c2nc(-c3ccc4ccc(-c5ccccc5)nc4c3)c3c(N)nccn23)C1 (stereo unspecified)	33.9%	31.8%	39%	41.3%	33.1%	13.5%	40.1%	56.6%	41%	2.62% (active)	19.5%	36.3%	35.4%	14.5%	35.3%	48.7%	8.69% (active)
C[C@]12O[C@H](C[C@]1(O)CO)n1c3ccccc3c3c4c(c5c6ccccc6n2c5c31)CNC4=O	-14.4% (active)	-41.3% (active)	-32.5% (active)	4.92% (active)	-23% (active)	-46.3% (active)	-26.3% (active)	0.931% (active)	-38.1% (active)	-24.4% (active)	-68.5% (active)	-80.1% (active)	3.8% (active)	-55.2% (active)	0.7% (active)	-49.6% (active)	-18.5% (active)
Nc1ncnc2c1c(-c1cccc(OCc3ccccc3)c1)cn2C1CC(CN2CCC2)C1 (stereo unspecified)	-17.7% (active)	-24% (active)	34.9%	36%	57.4%	40.2%	22.4%	58.8%	35.4%	-38.2% (active)	33%	-43.6% (active)	3.94% (active)	-22% (active)	9.54% (active)	17%	6.66% (active)
CCOc1cc2ncc(C#N)c(Nc3ccc(OCc4ccccn4)c(Cl)c3)c2cc1NC(=O)/C=C/CN(C)C	-6.61% (active)	-7.58% (active)	-7.74% (active)	9.55% (active)	-73.6% (active)	-10.6% (active)	-62.5% (active)	47.5%	-10.8% (active)	15.9%	39.4%	-87.7% (active)	-63.9% (active)	-6.35% (active)	–	50.8%	-60% (active)
CNC(=O)c1ccccc1Nc1nc(Nc2ccc3c(c2OC)CCC[C@H](N2CCN(CCO)CC2)C3)ncc1Cl	-5.84% (active)	-13% (active)	12.5%	11.1%	4.95% (active)	-6.83% (active)	-36.9% (active)	30.7%	14%	-23.1% (active)	29.7%	-27.6% (active)	-19.9% (active)	6.63% (active)	-62.6% (active)	–	-27.3% (active)
O=C(NOCCO)c1ccc2cncn2c1Nc1ccc(I)cc1F	56.9%	72.8%	58.6%	19.3%	70.8%	49%	26.2%	102%	71.8%	83.4%	88.8%	47.4%	24.6%	96.2%	15.1%	–	28.6%
COc1ccc(Br)cc1NC(=O)Nc1cccc2c1ccn2Cc1ccnc(N)c1	7.97% (active)	15.2%	21.2%	47.8%	38.8%	26.7%	36.3%	67.4%	31.1%	6.9% (active)	51.1%	11.1%	19.4%	16.5%	16.8%	–	10.3%
COc1cc2c(cc1OCCCN1Cc3ccc(OCCCCC(=O)N4CCC(CCN5CCCC5)CC4)cc3C1)N=C(N)C21CCCC1	1.87% (active)	62.6%	97.9%	102%	77%	71.7%	83%	99.2%	107%	56.2%	63.4%	81.5%	66.4%	58.5%	–	101%	78.5%
CNc1ncc2cc(-c3cc(NC(=O)NCCC(C)(C)C)c(F)cc3C)c(C)nc2n1	17.7%	21%	27%	6.28% (active)	33.2%	-26% (active)	-10.2% (active)	54.5%	24.7%	-2% (active)	30.5%	9.76% (active)	17.5%	45.7%	4.36% (active)	–	18.2%
ClCc1ccc(-c2ccc(Cn3cnc4nc(Cl)nc(Cl)c43)cc2)cc1	-37.1% (active)	-55.8% (active)	-72.1% (active)	-11.1% (active)	46.6%	72.5%	21%	-77.6% (active)	24.8%	-10.5% (active)	-44.8% (active)	-19.5% (active)	-46.8% (active)	-42.4% (active)	-72.4% (active)	–	-63% (active)
C[C@@H]1COCCN1c1cc(C2([S@](C)(=N)=O)CC2)nc(-c2ccnc3[nH]ccc23)n1	7.14% (active)	32.4%	30.7%	34.5%	30.3%	4.16% (active)	17.7%	31.7%	80.4%	21.4%	27.2%	31%	43.7%	14.4%	35.5%	–	21.4%
C[C@H]1Oc2cc(cnc2N)-c2c(nn(C)c2C#N)CN(C)C(=O)c2ccc(F)cc21	6.17% (active)	92.6%	83.2%	58.3%	81.1%	55.1%	80.2%	108%	80.4%	84.4%	103%	80%	90.4%	60%	68.7%	–	9.06% (active)
COc1cc(N2CCC(N(C)C)CC2)ccc1Nc1ncc(Cl)c(Nc2ccccc2P(C)(C)=O)n1	6.79% (active)	27.9%	4.01% (active)	1.36% (active)	18.2%	-77.7% (active)	-24.5% (active)	16.3%	78.1%	56.2%	-14.1% (active)	23.5%	-1.28% (active)	33.1%	-19.6% (active)	–	-1.59% (active)
COCCOc1cnc2ccn([C@H](C)c3nnc4c(F)cc(-c5cnn(C)c5)cn34)c(=O)c2c1	84%	78.8%	86.9%	31.5%	88.4%	82.4%	66.3%	102%	91.3%	94.6%	105%	60%	35.5%	103%	99.9%	–	28.3%
FC(F)c1nc2ccccc2n1-c1nc(N2CCOCC2)nc(N2CCOCC2)n1	1.58% (active)	8.02% (active)	-8.56% (active)	1.3% (active)	-17.1% (active)	-46% (active)	-37% (active)	-0.63% (active)	-12.9% (active)	-36.1% (active)	-8.49% (active)	-8.55% (active)	13.4%	1.28% (active)	14%	–	3.42% (active)
Cc1[nH]c(/C=C2\C(=O)Nc3ccc(F)cc32)c(C)c1C(=O)NC[C@H](O)CN1CCOCC1	-2.38% (active)	49.4%	42.6%	15.1%	50.6%	3.3% (active)	19.6%	70.3%	64.7%	59.5%	37.8%	18.6%	11.8%	38.4%	–	41%	5.33% (active)
